Source: PubChem BioAssay (NCATS)
Records with an inconclusive call do not appear. The source made the active and inactive calls. Calls come from the whole dose curve; as a rule, active = well fitted curve in the direction sought with a large enough effect; inconclusive = small, poorly fitted or top-dose-only effect, or another doubt; inactive = no such curve, though single readings can be large; an effect the other way counts as inactive or inconclusive.

How the values were obtained:
[1] = target: Cytochrome P450 3A7 (Homo sapiens) (UniProt P24462); assay: Cytochrome P450 family 3 subfamily A member 7 (CYP3A7) small molecule antagonists: luciferase biochemical qHTS assay (AID 1963596); note: % is set by controls: 0 for no effect and ±100 for the full control effect; nearly all actives have a fitted effect of over 40% in size
Method in brief: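 In this luminescent screen, enzyme and proluciferin substrate meet test compound for 10 min before NADPH regeneration solution drives a 1 h room-temperature reaction; detection reagent halts turnover and luminescence is read 20 min later.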

[2] = Viability qHTS for spleen associated tyrosine kinase inhibitor (SYKi) naive MV4-11 cells (AID 1963823); note: nearly all actives have a fitted effect of over 40% in size
Method in brief: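 Compounds were dispensed acoustically onto plates, MV4-11 cells (SYKi-naive) added at 500 per well, and plates incubated 72 hr at 37 C. CellTiter-Glo was added and luminescence measured after 10 min.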

[3] = Viability qHTS for spleen associated tyrosine kinase inhibitor (SYKi) drug resistant MV4-11 cells (AID 1963824); note: nearly all actives have a fitted effect of over 35% in size
Method in brief: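 SYK inhibitor-resistant MV4-11 AML cells, 500 per well, added to predispensed compounds and incubated 72 hr at 37 C, 5% CO2. Viability measured by CellTiter-Glo luminescence after 10 min at room temperature.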

[4] = Cellular viability qHTS for adrenocortical cancer (ACC) cell line SW-13 (AID 1963989); conditions: SW-13 ACC cells viability, CellTiter-Glo, 48 h; activity (max response): active compounds read low;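 note: cells grown in serum-free medium with ITS supplement; % is set by controls: 0 for no effect and ±100 for the full control effect; nearly all actives have a fitted effect of over 65% in size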
Method in brief: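 Luminescent ATP read-out (CellTiter-Glo, 20 min at room temperature) measured metabolically competent SW-13 cells after 48 h compound treatment. Final concentrations spanned up to 46 uM; bortezomib served as positive control.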

[5] = Cellular viability qHTS for adrenocortical cancer (ACC) cell line NCI-H295R (AID 1963990);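 note: 0% = DMSO only wells and -100% = full killing with cytotoxic reference compound; nearly all actives have a fitted effect of over 60% in size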
Method in brief: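 IC50 and maximal efficacy derive from four-parameter logistic modelling of titration curves, with reads scaled between DMSO-only wells (0%) and doxorubicin hydrochloride (100% inhibition). Compounds spanned up to 46 uM over 48 h.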

Chain of Cytochrome P450 3A7 (Homo sapiens) (P24462 whole entry, looked up): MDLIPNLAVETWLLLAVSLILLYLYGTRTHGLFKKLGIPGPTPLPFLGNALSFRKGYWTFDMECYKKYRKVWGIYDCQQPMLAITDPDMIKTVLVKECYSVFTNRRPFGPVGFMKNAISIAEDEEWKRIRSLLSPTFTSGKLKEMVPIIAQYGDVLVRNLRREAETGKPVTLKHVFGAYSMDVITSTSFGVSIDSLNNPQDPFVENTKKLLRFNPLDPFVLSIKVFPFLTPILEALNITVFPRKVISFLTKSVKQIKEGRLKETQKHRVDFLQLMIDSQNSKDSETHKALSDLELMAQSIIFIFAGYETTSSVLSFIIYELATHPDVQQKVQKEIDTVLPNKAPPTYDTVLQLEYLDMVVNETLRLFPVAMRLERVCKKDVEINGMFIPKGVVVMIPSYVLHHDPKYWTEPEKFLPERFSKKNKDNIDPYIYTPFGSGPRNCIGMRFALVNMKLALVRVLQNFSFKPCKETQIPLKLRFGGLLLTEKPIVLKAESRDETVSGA

C[C@H]1CN(C[C@H](Cc2ccccc2)C(=O)NCC(=O)O)CC[C@@]1(C)c1cccc(O)c1
inactive: Potency [1] | Potency [2] | Potency [3] | activity (max response) [4] 8.76% | Potency [5]

NS(=O)(=O)c1ccc(C(=O)O)cc1
inactive: Potency [1] | Potency [2] | Potency [3] | activity (max response) [4] 11.4% | Potency [5]

CNc1c2c(nn1C)CCCC2
inactive: Potency [1] | Potency [2] | Potency [3] | activity (max response) [4] -0.416% | Potency [5]
